These results are taken from PubChem BioAssay AID2685 (National Center for Advancing Translational Sciences (NCATS), 2010).

Each structure is given as a SMILES string. In all, about 320,000 compounds went through this assay and about 2,100 (0.66%) were called active. Another 53% or so got no clear call; they are omitted. The call rests on the fitted dose curve; in most records, active means well fitted inhibition curve with a large enough effect in the signal ratio, with a control signal flat (not every such curve was filed as active); inconclusive means small, poorly fitted or top-dose-only effect, or effect the other way, or a change in a side signal; inactive means flat fitted curve, though single readings scatter; the % refers to the signal ratio. Many of the other results were omitted from the sample, so actives are more common in it than they were.
Potency means the concentration at half of the fitted maximal effect.

The assay can be described thus: qHTS Assay for Lipid Storage Modulators in Drosophila S3 Cells.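 On cell number change: cells counted by Cell Tracker Red CMTPX staining in the red channel.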 On lipid storage change, negative = inhibition: on the % scale 0 is the no-effect control and ±100 the full control effect. Particulars: BODIPY lipid droplet fluorescence, 18-24 h, cells fed with added oleic acid; cell number change: measured here: cell count max response; series mostly up to 46.1 µM; lipid storage change, negative = inhibition: at the top concentration. The method, boiled down:
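Drosophila S3 cells got compounds at several concentrations plus oleic acid (400 uM solution). Laser-scanning cytometry with 488 nm excitation read lipid droplets at 500-530 nm and cells at 575-640 nm. Percent activity was relative to 20 uM Triacsin C.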
Regarding `c1cncc(CNc2ncnc3sccc23)c1`, the “lipid storage change, negative = inhibition” value is -0.833% (inactive) and the cell number change is -4.09%.

Regarding `CN(C)c1ccc(NC(=O)CN2CCC(N3CCCCC3)CC2)cc1`, the Potency was 23.1 µM (active) and the cell number change is -25.9%.

As to `COc1ccccc1NC(=O)N1C2CCCC1CC(NC(=O)c1ccccc1)C2` (stereo not drawn), the “lipid storage change, negative = inhibition” value is -1.34% (inactive) and the cell number change is 9.36%.

In the case of `O=c1[nH]c(CN2CCN(c3ccc(F)cc3)CC2)nc2ccccc12`, the “lipid storage change, negative = inhibition” value is 9.13% (inactive) and the cell number change is -21.1%.

As for `COc1ccc(NC(=O)[C@@H](NC(=O)c2ccccc2)C(C)C)cc1S(=O)(=O)N1CCCCC1`, the “lipid storage change, negative = inhibition” value is -1.46% (inactive) and the cell number change came to -2.25%.

For `Cc1sc(NC(=O)c2ccco2)c(C(c2cccnc2)N2CCCC2)c1C` (stereo not drawn), the “lipid storage change, negative = inhibition” value is -15.8% (inactive) and the cell number change worked out at -20.2%.

For the compound `CCc1cc2c(-c3ccccc3)cc(=O)oc2cc1OCC(=O)NCC1CCC(C(=O)O)CC1` (stereo not drawn), the “lipid storage change, negative = inhibition” value was -3.52% (inactive) and the cell number change stood at 22.7%.

Turning to `C/C(=N\NC(=O)CC#N)c1ccc(Oc2ccccc2)cc1`, the “lipid storage change, negative = inhibition” value was 6.93% (inactive) and the cell number change was determined as 6.12%.

For the compound `CCc1c(C)nc(N)n2c(SCC(=O)Nc3ccccc3OC)nnc12`, the “lipid storage change, negative = inhibition” value is 18.2% (inactive) and the cell number change was 6.92%.

Turning to `CCCCCCCCOC(=O)CCn1[nH]c(=O)c2ccccc2c1=O`, the “lipid storage change, negative = inhibition” value is 11.7% (inactive) and the cell number change was -16.3%.

With `O=C(COC(=O)c1cc(S(=O)(=O)N2CCOCC2)ccc1O)NCC1CCCO1` (stereo not drawn), the “lipid storage change, negative = inhibition” value was 19.7% (inactive) and the cell number change was -22.6%.

For `Cn1c(=O)oc2cc(S(=O)(=O)NCc3ccco3)ccc21`, the result was inactive and the cell number change is 0.921%.

As for `COCCNC(=O)Cn1nc(-c2ccccc2C)ccc1=O`, the “lipid storage change, negative = inhibition” value was -4.82% (inactive) and the cell number change was 8.76%.

Consider `COc1ccc(C/C(N)=N/n2cnnc2)cc1Cl`, for which the compound was called inactive.

Take `NC(=O)N/N=C/CCc1ccccc1`: the “lipid storage change, negative = inhibition” value is 1.59% (inactive) and the cell number change was 7.84%.

Turning to `CCN(CC)CCNC(=O)c1ccccc1N`, the Potency was 23.1 µM (active) and the cell number change is -10.7%.

Regarding `COCc1nnc(NC(=O)CSc2ccccc2)s1`, the “lipid storage change, negative = inhibition” value was 7.39% (inactive) and the cell number change was -1.84%.

On to `COc1ccc(OC)c(/C=C/C(=O)N2CCN(S(=O)(=O)c3cc(C)ccc3C)CC2)c1`, for which the “lipid storage change, negative = inhibition” value was 11.1% (inactive) and the cell number change stood at 6.55%.

Turning to `CCc1nc(SCC(=O)NCc2ccccc2)c2c(=O)n(C)c(=O)n(C)c2n1`, the “lipid storage change, negative = inhibition” value was 25.2% (inactive).

In the case of `O=C(O)CCN=C1CCCc2ccccc2N1`, the “lipid storage change, negative = inhibition” value was 1.94% (inactive) and the cell number change was -7.32%.

On to `Cc1ccc(SC(C)C(=O)Nc2ncn[nH]2)cc1` (stereo not drawn), for which the compound was called inactive.

Turning to `NC(=O)c1ccc(N=Nc2c(O)c3ccccc3[nH]c2=O)cc1`, the “lipid storage change, negative = inhibition” value was 5.32% (inactive) and the cell number change is 9.46%.

As to `CCCS(=O)(=O)c1nc(S(=O)(=O)c2ccc(C)cc2)c(N2CCC(C)CC2)s1`, the “lipid storage change, negative = inhibition” value is -12.9% (inactive).

As to `COc1cccc(C2=NOC(C(=O)Nc3ccc4c(c3)OCO4)C2)c1` (stereo not drawn), the “lipid storage change, negative = inhibition” value was 4.64% (inactive) and the cell number change was 7.67%.

As to `COc1ccnc(Oc2cc(Cl)cc(Cl)c2)c1C#N`, the “lipid storage change, negative = inhibition” value is 10.2% (inactive) and the cell number change was 16.7%.

With `Cc1c(C)c(C)c(S(=O)(=O)NCCC(=O)N2CCN(Cc3ccc(C#N)cc3)CC2)c(C)c1C`, the “lipid storage change, negative = inhibition” value was -6.69% (inactive) and the cell number change was 10.7%.

Take `CC(NC(=O)COC(=O)CCN1C(=O)C2CC=CCC2C1=O)c1ccc(Br)cc1` (stereo not drawn): the Potency was 9.2 µM (active) and the cell number change is 1.69%.

For the compound `COc1ccc(C(CCN(Cc2ccc(OC)c(OC)c2)C(C)=O)c2ccccc2)cc1` (stereo not drawn), the “lipid storage change, negative = inhibition” value was -11.8% (inactive) and the cell number change was -3.52%.

On to `Cc1ccc2ncnc(Nc3cccc([N+](=O)[O-])c3)c2c1`, for which the Potency is 8.2 µM (active) and the cell number change was 12.6%.

For the compound `COc1ccc(/C=N/N=C2/NC(=O)CC(C(=O)O)S2)cc1` (stereo not drawn), the result was inactive.

In the case of `Cc1ccc(NC(=O)c2cccc(C(F)(F)F)c2)cc1NC(=O)c1[nH]cnc1C(N)=O`, the Potency is 0.517 µM (active) and the cell number change is -5.2%.

As for `O=C(CCCO)c1ccc2c(c1)OCCO2`, the Potency was 18.4 µM (active) and the cell number change is -5.61%.

As for `COc1ccc(/C=C/C(=O)c2ccc([N+](=O)[O-])o2)cc1`, the “lipid storage change, negative = inhibition” value was -7.12% (inactive) and the cell number change is 5.86%.

With `COc1ccccc1-c1nnc(SCC(=O)Nc2ccc(S(N)(=O)=O)cc2)n1N`, the “lipid storage change, negative = inhibition” value was -0.686% (inactive) and the cell number change is 6.66%.

As to `O=C(O)c1ccc(Sc2nnc(-c3cccc(Br)c3)o2)c([N+](=O)[O-])c1`, the Potency was 25.9 µM (active) and the cell number change was -23.6%.

On to `Cc1noc(C)c1CSc1nnc(-c2ccccc2)o1`, for which the “lipid storage change, negative = inhibition” value is 13.2% (inactive) and the cell number change was 4.76%.

Regarding `Cc1ccc(C)c(S(=O)(=O)NCc2ccc(C(=O)N3CC(C)OC(C)C3)cc2)c1` (stereo not drawn), the “lipid storage change, negative = inhibition” value was -12.4% (inactive) and the cell number change is -9.56%.

For `COC(=O)NC1CCC(NC(=O)OC)CC1` (stereo not drawn), the “lipid storage change, negative = inhibition” value is 0.668% (inactive) and the cell number change turned out to be -8.14%.

With `CC1CN(Cc2cc(=O)oc3cc(O)c(Cl)cc23)CC(C)O1` (stereo not drawn), the Potency was 1.64 µM (active) and the cell number change was -11.3%.

Consider `CC1=NN(Cc2ccccc2)C(=O)C1`, for which the “lipid storage change, negative = inhibition” value was -22.5% (inactive) and the cell number change was determined as 11.6%.

For `CCNC(=O)NC(=O)C(C)OC(=O)CCCc1nc2ccccc2s1` (stereo not drawn), the “lipid storage change, negative = inhibition” value is 8.8% (inactive) and the cell number change was 2.05%.

For `CN1/C(=C\C(=O)c2cccc([N+](=O)[O-])c2)Sc2ccccc21`, the Potency was 1.84 µM (active) and the cell number change is -22.2%.

In the case of `C=C1CCN(C(C(=O)OC)C(C)C)S(=O)(=O)c2ccccc21` (stereo not drawn), the “lipid storage change, negative = inhibition” value was -1.62% (inactive) and the cell number change is 0.159%.

In the case of `Cc1ccc(C)c(NC(=S)NCc2cccs2)c1`, the “lipid storage change, negative = inhibition” value was -0.72% (inactive) and the cell number change is -1.36%.

For the compound `CCc1nnc(NC(=O)CSc2nc3ccccc3o2)s1`, the result was inactive.

Regarding `O=C(c1cccc(COc2cccc3ccccc23)c1)N1CCCC1`, the “lipid storage change, negative = inhibition” value was 0.849% (inactive) and the cell number change is -5.05%.

Take `COc1ccc(C2CCCN2C(=O)Nc2ccc(Cl)cc2)cc1OC` (stereo not drawn): the “lipid storage change, negative = inhibition” value is -5.01% (inactive) and the cell number change is -6.06%.

Take `Cc1cccc(C)c1NC(=S)N(Cc1ccco1)C1CCN(C(C)C)CC1`: the “lipid storage change, negative = inhibition” value is 4.29% (inactive) and the cell number change was 1.59%.

Turning to `Cc1nc(CS(=O)c2ccc(Cl)cc2)cc(N2CCOCC2)n1` (stereo not drawn), the “lipid storage change, negative = inhibition” value was -9.48% (inactive) and the cell number change worked out at -22.4%.

On to `Cc1ccc(-c2nnn(CCC(=O)N3CCCCC3C)n2)cc1` (stereo not drawn), for which the “lipid storage change, negative = inhibition” value is 5.42% (inactive) and the cell number change is 10.5%.

In the case of `CCOC(=O)c1cc(-c2ccccc2)nn1Cc1cc(CC)no1`, the “lipid storage change, negative = inhibition” value is 3.3% (inactive) and the cell number change amounted to -20.2%.

For the compound `O=C1C2C(c3ccccc3)CC=CC2[C@H](c2ccc(C(F)(F)F)cc2)N1Cc1ccccc1` (stereo partly drawn), the Potency is 18.4 µM (active).

For `CC(NC(=O)NCCCC(=O)O)(C(F)(F)F)C(F)(F)F`, the Potency was 29.1 µM (active) and the cell number change is -5.28%.

Consider `Cc1nn(CC(=O)NC(C)C)c(C)c1[N+](=O)[O-]`, for which the “lipid storage change, negative = inhibition” value was 24.3% (inactive) and the cell number change is 17.1%.

`Cc1ccc(N2CCN(S(=O)(=O)N3CCCCC3)CC2)c(C)c1`: the “lipid storage change, negative = inhibition” value is -0.445% (inactive) and the cell number change was found to be 18.1%.

As to `CCN(C(=O)COC(=O)CCOc1ccccc1)c1c(N)n(Cc2ccccc2)c(=O)[nH]c1=O`, the “lipid storage change, negative = inhibition” value was 6.7% (inactive) and the cell number change stood at 3.61%.

As to `CN(Cc1ccccc1)C(=O)COC(=O)c1ccccc1Nc1ccccc1`, the “lipid storage change, negative = inhibition” value was -5.27% (inactive) and the cell number change came to -9.93%.

Take `O=C1Nc2ccccc2N(O)N1c1cc(-c2ccccc2Cl)no1`: the result was inactive.

`O=C(c1ccc(F)cc1)C1CCN(C(=O)NCc2ccccc2)CC1`: the “lipid storage change, negative = inhibition” value was 12.7% (inactive) and the cell number change turned out to be 2.65%.

`COc1ccc(Cl)cc1NC(=O)Nc1ccccc1C(N)=O`: the “lipid storage change, negative = inhibition” value was 0.552% (inactive) and the cell number change is 14.7%.

Turning to `CCC(=O)N1CCc2cc(OC)c(OC)cc2C1COc1ccccc1OC` (stereo not drawn), the “lipid storage change, negative = inhibition” value is -23.2% (inactive) and the cell number change was -0.404%.

Regarding `COc1cc(NC(C)=O)ccc1NC(=O)c1cc2ccccc2o1`, the “lipid storage change, negative = inhibition” value is 1.23% (inactive) and the cell number change was 11.3%.

In the case of `COc1ccc(OCc2nc3ccc(S(=O)(=O)Nc4ccccc4Cl)cc3[nH]2)cc1`, the “lipid storage change, negative = inhibition” value is 0.493% (inactive) and the cell number change is 18.1%.
